# Experimental data taken from PubChem BioAssay (NCATS).
# Values joined by “and” are separate entries in the source; they are usually repeats but may differ in a detail not shown here. Identical values can stand only once. Inconclusive results are not listed. Active and inactive are the calls of the source. The call rests on the fitted dose curve; in most records, active means well fitted cell-killing curve with a large enough effect; inconclusive means small, poorly fitted or top-dose-only effect; inactive means no such curve, though single readings can be large or run the other way.
# Test: qHTS of pediatric cancer cell lines to identify multiple opportunities for drug repurposing: Primary screen for OHS-50 cells (AID 1347103); further: nearly all actives have a fitted effect of over 40% in size;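 on activity change, negative = cytotoxic: plate controls were DMSO neutral control for no effect and bortezomib positive control for full effect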
# Settings: OHS-50 osteosarcoma viability, CellTiter-Glo luminescence, 48 h; series mostly up to 57.3 µM; activity change, negative = cytotoxic: at the top concentration
# Summary of the method: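 Cells (500-1,000/well) rested 5 h, then received compounds for 48 h; metabolically active cells were measured by CellTiter-Glo luminescence. Final concentrations spanned up to 46 µM (MIPE, 11-point) or 0.59 nM-46 µM (NPC, 8-point) in primary screens, 11-point in follow-ups.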
# Potency means the concentration at half of the fitted maximal effect.
SMILES,"activity change, negative = cytotoxic",Potency
COC(=O)C1=C(C)NC(C)=C(C(=O)OC(C)C)C1c1cccc2nonc12 (centres undefined),-10.8% (inactive),
CC1(C)NC(=O)N(c2ccc([N+](=O)[O-])c(C(F)(F)F)c2)C1=O,,inactive
CC(C)(S)[C@@H](N)C(=O)O,10.9% (inactive),
Cc1ncc([N+](=O)[O-])n1CC(C)O (centres undefined),,inactive
COc1cc2c(cc1OC)C1CC(=O)C(CC(C)C)CN1CC2 (centres undefined),5.29% (inactive),
NS(=O)(=O)c1cc(C(=O)O)c(NCc2ccco2)cc1Cl,,inactive
COc1ccccc1N1CCN(CCN(C(=O)C2CCCCC2)c2ccccn2)CC1,18.8% (inactive),
Cc1cc(=O)oc2cc(O)ccc12,,inactive
CNC[C@@H](O)[C@@H](O)[C@H](O)[C@H](O)CO,14% (inactive),
c1cnc2cc3c(cc2n1)C1CNCC3C1,8.05% (inactive),
CCOC(=O)c1c(C)n(C)c2ccc(O)cc12,,inactive
CCOc1cc(CC(=O)N[C@@H](CC(C)C)c2ccccc2N2CCCCC2)ccc1C(=O)O,-10.4% (inactive),
CC1Cc2ccccc2N1NC(=O)c1ccc(Cl)c(S(N)(=O)=O)c1 (centres undefined),,inactive
O=C(OC1C[C@H]2CC[C@@H](C1)[N+]21CCCC1)C(O)(c1ccccc1)c1ccccc1 (some centres undefined),17% (inactive),
CCCCC(CC)COC(=O)C(C#N)=C(c1ccccc1)c1ccccc1 (centres undefined),,13.8 µM (active) and 24.3 µM (active)
NNc1nncc2ccccc12,,inactive
Oc1ccc(OCc2ccccc2)cc1,12.4% (inactive),
Cc1cc(C2CCCCC2)n(O)c(=O)c1,,3.09 µM (active) and 4.32 µM (active)
COc1ccc2cc([C@H](C)C(=O)O)ccc2c1,,inactive
Nc1ncn([C@H]2C[C@H](O)[C@@H](CO)O2)c(=O)n1,,inactive

SMILES,"activity change, negative = cytotoxic",Potency
COc1c2occc2cc2ccc(=O)oc12,-3.82% (inactive),
C[Se]CCC(N)C(=O)O (centres undefined),-6.49% [at 116 µM] (inactive),
CC1(C)C(=O)N(CCN2CCC(C(=O)c3ccc(F)cc3)CC2)c2ccccc21,12.1% (inactive),
CCCCCCCCCCCCCCCCCCCCCCO,2.91% (inactive),
O=C(NOCC1CC1)c1ccc(F)c(F)c1Nc1ccc(I)cc1Cl,,19.3 µM (active)
Cc1nc2n(c(=O)c1CCN1CCC(c3noc4cc(F)ccc34)CC1)CCCC2,-19% (inactive),
N=C(N)c1ccc2cc(OC(=O)c3ccc(N=C(N)N)cc3)ccc2c1,,inactive
CCN(CCO)CCCC(C)Nc1ccnc2cc(Cl)ccc12 (centres undefined),-4.93% [at 6.18 µM] (inactive),
CCN(CC)C(=S)SSC(=S)N(CC)CC,,0.0432 µM (active)
NC(=O)Cc1cccc(C(=O)c2ccccc2)c1N,,inactive
Cc1ccc(NC(=O)c2ccc(CN3CCN(C)CC3)cc2)cc1Nc1nccc(-c2cccnc2)n1,,17.4 µM (active)
O=C(O)c1cn(-c2ccc(F)cc2)c2cc(N3CCNCC3)c(F)cc2c1=O,,inactive
CN1C(C(=O)Nc2ccccn2)=C(O)c2sccc2S1(=O)=O,,inactive
Cc1cc2c(s1)Nc1ccccc1N=C2N1CCN(C)CC1,25.3% (inactive),
COc1cc(OC)c(C(=O)CCCN2CCCC2)c(OC)c1,-10.1% (inactive),
CC1=C(C(=O)O)N2C(=O)[C@@H](NC(=O)[C@H](N)C3=CCC=CC3)[C@H]2SC1,,inactive
Nc1cc(C(Cl)=C(Cl)Cl)c(S(N)(=O)=O)cc1S(N)(=O)=O,,inactive
Nc1ccc(S(N)(=O)=O)cc1,,inactive
Clc1ccc2c(N3CCN(CCCN4CCN(c5ccnc6cc(Cl)ccc56)CC4)CC3)ccnc2c1,53.2% [at 19.7 µM] (inactive),
